ChEMBL document CHEMBL4513216, “Probing the Open Global Health Chemical Diversity Library for Multistage-Active Starting Points for Next-Generation Antimalarials” (ACS Infect Dis, 2020)
In all, about 65,000 compounds went through this assay and about 2,100 (3.2%) showed an effect of 50% or more. The median lay at about -52%. This excerpt belongs to a sample that is enriched for strong results.

The compounds below were run on Plasmodium falciparum (assay: Screen against P. falciparum Asexual Blood Stage (ABS), at 5uM). Conditions: tested at 5 uM.
Type: functional, Dd2

SMILES | INHIBITION [%]
OC[C@@H]1[C@H]2CN(c3ccccn3)CCN2C[C@H]1c1ccccc1 | 41.3
COc1cccc(OCC(=O)N2CCCSCC2CN2CCOCC2)c1 (stereo not drawn) | -105
Cc1[nH]c(C2(N)CCCCC2)nc(=O)c1C | -60
CCCc1nc(C(=O)N[C@H]2COC[C@@H]2N2CCN(C)CC2)cs1 | -49.3
CCN1CC(c2ccccc2)CC2(CCN(Cc3ncc[nH]3)CC2)C1 (stereo not drawn) | 88.1
CC(C)n1ncc2c1NC(=O)CC21C(=O)Nc2c(Cl)ccc(Cl)c21 (stereo not drawn) | 83.5
O=C1CSC(c2cccnc2)c2c(n(C3CCOCC3)[nH]c2=O)N1 (stereo not drawn) | -140
Clc1cc(Cl)cc(CN2CCC(NCc3ncc[nH]3)CC2)c1 | 84.7
CN1CC(c2ccccc2)CC2(CCN(Cc3ncc[nH]3)CC2)C1 (stereo not drawn) | 82.5
CO[C@@H]1CC[C@H]2[C@H]1OCCN2Cc1ccccn1 | -64.6
CN(C)C(=O)C1CCC2(CCNCC2)C1 (stereo not drawn) | -63
CCn1ccnc1CN(C)C1CCCN(Cc2ccccc2F)C1 (stereo not drawn) | 70.4
Cn1ccc2c(C(=O)NC3CN4CCC3CC4)cccc21 (stereo not drawn) | 3.44
Cn1cnc(S(=O)(=O)N2C[C@H]3CN(Cc4ccccn4)C[C@H]3C2)c1 | -85.5
CCOCC(O)CN1CCN(C(=O)Cc2ccccc2C)CC1 (stereo not drawn) | -143
Cc1cc(CNc2nccc(N)n2)c2[nH]c(C)c(C)c2c1 | 79.5
CCN1CCN(CC(O)c2cc(Cl)ccc2Cl)CC1 (stereo not drawn) | 77
COc1cccc2c(=O)n(C3CCNCC3)cnc12 | -104
c1cc(NC2CC3(CCN(Cc4cscn4)C3)C2)ncn1 (stereo not drawn) | -13.3
CCN1CCC2(CCC1=O)CN(c1ccnc(SC)n1)CCN2C (stereo not drawn) | -44.5
c1ccc(NC[C@@H]2CCC[C@@H]3CN(Cc4csnn4)C[C@@H]32)nc1 | 62

SMILES | INHIBITION [%]
O=C(c1ccsc1)N1CCN2C[C@H](OCc3ccccn3)C[C@H]2C1 | -131
c1cc(CN2C[C@@H]3COC[C@]3(COCC3CC3)C2)ccn1 | -11.9
CCc1[nH]c2c(CNc3nccc(N)n3)cc(F)cc2c1C | 85.6
Fc1cccc(O[C@@H]2C[C@H]3CN(Cc4ccncc4)CCN3C2)c1 | -111
Cc1cc(CC(C)NC2CCSCC2)[nH]n1 (stereo not drawn) | -36.2
O=C(NC1CCC1)[C@@H]1C[C@@H]2CCN(Cc3ccncc3)C[C@H]2O1 | -70.1
Cc1nc(N(C)C)nc2c1COCC21CCN(CC2CC2)C1 (stereo not drawn) | 50.3
O[C@@]1(c2ccccn2)CC[C@H]2CN(Cc3ccccn3)C[C@H]21 | -89.9
c1ccc(C2CN(C3CC3)CC3(CCN(Cc4cscn4)CC3)C2)cc1 (stereo not drawn) | 80.4
CC(C)COc1ccc(C2SCC(=O)Nc3c2c(=O)[nH]n3C(C)C)cc1 (stereo not drawn) | -35.2
Cc1nc(CN2CCCC2Cn2ccnc2C(C)C)nc2ccccc12 (stereo not drawn) | 77.3
COCCNc1nc2c(c(NCCc3cccs3)n1)CCNCC2 | 81.9
c1cc(COC[C@]23COC[C@H]2CN(Cc2ccsc2)C3)ccn1 | 41.6
NCC(=O)N1CCCC1c1ccc(C(=O)NCc2ccoc2)s1 (stereo not drawn) | 92.6
Cc1cnn(CCCNCc2csc(COc3ccccc3)n2)c1 | 70.9
CCc1ncc(CN2CCC3(CCCN(CC4CCC4)C3)C2)cn1 (stereo not drawn) | 8.28
Clc1ccc(COCC2CCN(Cc3ccccn3)CC2)cc1 | 90.7
CC(C)OCCNC1(c2ccc(F)cc2)CCOCC1 | 34.8
CN1CCN(C(=O)Cc2csc(-c3ccsc3)n2)C(c2ccccc2)C1 (stereo not drawn) | -7.38
Cc1ccc(N2CCC3(CN(CCO)CCC3(F)F)C2)nn1 (stereo not drawn) | -59.8
NC1(c2nc(C(F)(F)F)cc(=O)[nH]2)CCCC1 | -131

SMILES | INHIBITION [%]
COc1ncccc1CN1CCC2[C@H]1CCN2CCN(C)C (stereo partly drawn) | 53.9
Fc1cccc(CN2C[C@@H]3CN(Cc4ccccn4)C[C@@H]3C2)c1 | 89.4
O=C1NCC[C@]12CN(Cc1ccncc1)C[C@H]2c1ccccc1 | -70.3
Cc1noc(C)c1CN1CC[C@@H]2O[C@H](COCC3CC3)CC[C@@H]21 | -4.95
c1cncc(-c2ccc3c(c2)C2(CCNCC2)CC3)c1 | 71.1
CC(C)N1CCC2(CC1)C(=O)N(c1cccnc1)c1c(F)cccc12 | 49.8
CSC(C)CCN1CCC(n2cc(C3CCCCC3)nn2)CC1 (stereo not drawn) | 78.4
O=C(COc1ccc(F)cc1)N1CCCSCC1CN1CCOCC1 (stereo not drawn) | -80.2
CO[C@@H]1CCN(Cc2ccccn2)[C@@H]2CN(Cc3ccco3)C[C@@H]21 | 81.6
COc1cc(C2c3c(n[nH]c3C)N=C3COC(=O)C32)cc(Br)c1O (stereo not drawn) | 91
NCC1(c2cccc(C(F)(F)F)c2)CCCC1 | 32.6
O=C1CCC2(CCN(Cc3ccc(F)cc3)CC2)N1CCN1CCCC1 | 84.6
COc1ccc(Cl)cc1CC(=O)N1CCN(CC(C)O)CC1 (stereo not drawn) | -132
Cc1noc(C)c1CC(=O)N1CCN(Cc2cscn2)CC1 | -151
CCN(C)CC1CCN(S(=O)(=O)c2cc(C)c(F)cc2Cl)C1 (stereo not drawn) | 79.3
Cc1nc(CN2CCO[C@@H]3CNCC[C@@H]3C2)cs1 | -15.7
O=C(C1CCOCC1)N1C[C@@H]2CC[C@H]1CN(Cc1ccncc1)C2 | -111
COc1ccccc1C1SCC(=O)Nc2c1c(=O)[nH]n2C1CCOCC1 (stereo not drawn) | -116
O=C(NCCc1ccccc1)NCCN1CCC(c2cccs2)CC1 | 77.6
CCn1cc(CN2CCCC(COc3ccccc3F)C2)cn1 (stereo not drawn) | 72.7
Oc1ccc(Cl)cc1CNCc1cccc(C(F)(F)F)c1 | 89

SMILES | INHIBITION [%]
Cn1cc(CN2C[C@H]3CCC[C@@]3(COc3ccccn3)C2)cn1 | 66.1
c1ccc(COC[C@H]2CC[C@H]3[C@H](CCN3Cc3ccco3)O2)nc1 | -63.4
Nc1nc2c(c(N3CCCC(c4nnc5ccccn45)C3)n1)CCNC2 (stereo not drawn) | 84.8
Cc1nnsc1CN1C[C@@H]2CC[C@H]1CN(Cc1ccccn1)C2 | -2.06
Cc1nc(CN2CCN(C(=O)COc3c(C)ccc(C)c3C)CC2)no1 | -66.3
COc1ccc(-c2n[nH]cc2C2SCC(=O)Nc3[nH]ncc32)cc1 (stereo not drawn) | -21.3
NC(=O)CN1CCCN(C(=O)Cc2cccc(C(F)(F)F)c2)CC1 | -122
Cc1cnn(CC2CCCN2Cc2nc(C)c3ccccc3n2)c1 (stereo not drawn) | 78
c1cncc(OC[C@]23COC[C@H]2CN(C2CCC2)C3)c1 | -4.29
c1ccc(CN2C[C@H]3CCC[C@@]3(COCC3CC3)C2)nc1 | -64.4
CN(C)CCN(C)C(=O)Cn1cccc2cc(-c3ccc(F)cc3)nc1-2 | 86.8
Cc1ccc(CN2CC[C@@H]3[C@@H]2CCN3C(=O)Cc2cccs2)o1 | -34.3
Cc1n[nH]c2c1C(c1ccc(O)cc1)SCC(=O)N2 (stereo not drawn) | -12.2
COc1c(C)cnc(CN(C)C2CCCCC2)c1C | 76.7
COCCNC(=O)[C@H]1C[C@@H]2CCN(Cc3ccncc3)C[C@H]2O1 | -49.6
Cc1cccc(CN2C[C@@H]3CC[C@H]2CN(Cc2[nH]cnc2C)C3)n1 | 50.9
O=C(O)[C@@H]1CN(CC2CCC2)C[C@H]1c1ccc(F)cc1 | -73.4
Cn1ccc(CN2CCOCC23CCNCC3)n1 | -75.7
CCn1ccnc1CN1CCCN(C(=O)Cc2ccccc2C)CC1 | -41.3
CCc1cnc(N2CC3(CCN(Cc4ccsc4)C3)C2)nc1 | -19.4
